Experimental data published in PubChem BioAssay (NCI).
The panel holds about 83,000 compounds, 20% with a hit somewhere; the sample as a whole holds those more often.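 Compound tested at a single concentration for 48 hours in 96-well plates; a percent growth value below 10 was scored as active.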 A number with no mark means an inactive call. The source made the active and inactive calls.

Legend:
Assay in all cases: NCI-60 one-dose screen, 48 h (100 = growth as untreated, 0 = no growth, -100 = all killed)
Details in all cases: 10 µM
DU-145 prostate = system: DU-145 prostate
K-562 leukemia = system: K-562 leukemia
MALME-3M melanoma = system: MALME-3M melanoma
MDA-MB-231 breast = system: MDA-MB-231 breast
RXF 393 renal = system: RXF 393 renal
SF-268 CNS = system: SF-268 CNS
SF-295 CNS = system: SF-295 CNS
SF-539 CNS = system: SF-539 CNS
UACC-257 melanoma = system: UACC-257 melanoma
M14 melanoma = system: M14 melanoma
HCT-15 colon = system: HCT-15 colon
HT29 colon = system: HT29 colon
SNB-75 CNS = system: SNB-75 CNS
SNB-19 CNS = system: SNB-19 CNS
U251 CNS = system: U251 CNS
PC-3 prostate = system: PC-3 prostate
SK-MEL-5 melanoma = system: SK-MEL-5 melanoma
UACC-62 melanoma = system: UACC-62 melanoma
LOX IMVI melanoma = system: LOX IMVI melanoma
SK-MEL-28 melanoma = system: SK-MEL-28 melanoma

SMILES	growth (DU-145 prostate)	growth (K-562 leukemia)	growth (MALME-3M melanoma)	growth (MDA-MB-231 breast)	growth (RXF 393 renal)	growth (SF-268 CNS)	growth (SF-295 CNS)	growth (SF-539 CNS)	growth (UACC-257 melanoma)	growth (M14 melanoma)	growth (HCT-15 colon)	growth (HT29 colon)	growth (SNB-75 CNS)	growth (SNB-19 CNS)	growth (U251 CNS)	growth (PC-3 prostate)	growth (SK-MEL-5 melanoma)	growth (UACC-62 melanoma)	growth (LOX IMVI melanoma)	growth (SK-MEL-28 melanoma)
COc1cc2c3c(cccc3c1)C(=O)N(CCN1CCCC1)C2=O	15.1%	4.01% (active)	-21.7% (active)	29.1%	10.9%	28.2%	40.2%	30.1%	-10.4% (active)	25.7%	20.1%	0.567% (active)	23.5%	31.7%	25.9%	14.3%	-33.3% (active)	-34% (active)	-2.23% (active)	19.1%
COc1cccc(-c2nnc(COc3ccc(-c4nc5ccc(C)cc5[nH]4)cc3OC)o2)c1	65.2%	13.5%	52.8%	64.5%	85.1%	101%	99.2%	57.4%	97.1%	53.9%	18.5%	21.4%	56.6%	69.6%	23%	57.7%	70.4%	79.9%	78.4%	65.2%
Cc1cc(OI)c(C(C)C)cc1-c1cc(C(C)C)c(OI)cc1C	101%	98.8%	105%	104%	101%	96.8%	101%	94.3%	101%	104%	105%	101%	107%	104%	103%	98.6%	103%	98.7%	93.4%	103%
CNC(=O)c1cc(Oc2ccc(NC(=O)Nc3ccc(Cl)c(OC4CCCCC4)c3)c(F)c2)ccn1	65.6%	17.1%	69%	68.7%	79.4%	61%	20.5%	59.9%	23.3%	40%	37.7%	48.1%	51.5%	41.2%	38.8%	16.6%	15.6%	32.2%	42.3%	75.4%
COc1ccc(C2C=C(c3ccc(Cl)c(Cl)c3)N=C3SC(C)=CN32)cc1OC (stereo not given)	83.6%	59.5%	87.3%	46.1%	66.4%	63.2%	42.5%	90.7%	79.7%	71%	80.7%	62.9%	83.4%	79.4%	69.2%	35.6%	85.1%	82.9%	56.2%	62.4%
COc1ccc(-c2nc(-c3nc4ccc(C)cc4[nH]3)c3ccccn23)cc1	52.2%	20.4%	85.3%	32.9%	66.5%	45%	8.6% (active)	82.4%	57.6%	46.5%	33.7%	21.9%	66.6%	55.3%	42.6%	25.3%	39.9%	47%	46%	84.6%
Cc1cc(C)c2c(Nc3ncnc4c3sc3nc(C)cc(C)c34)n[nH]c2n1	113%	93.2%	94.2%	99.4%	97.6%	103%	91.3%	100%	100%	99%	93.2%	102%	94.4%	95.8%	99.4%	88.4%	99.1%	95.4%	95.5%	94.5%
CC(=O)/C(=C\c1ccc(Cl)cc1)c1ccccc1	0.722% (active)	8.97% (active)	73.1%	19.4%	25.7%	23.9%	-6.11% (active)	-1.66% (active)	72.2%	1.53% (active)	10.3%	2.71% (active)	37.4%	29.7%	13.6%	21.9%	-35.6% (active)	29.2%	0.385% (active)	65%
COc1cc(C)c2sc3ccccc3c(=O)c2c1NCCN(C)C	77.1%	-1.18% (active)	38.9%	27.9%	59.3%	61.3%	53.6%	66.7%	-22.8% (active)	24%	39.3%	16.3%	50.5%	65.2%	44.8%	53.4%	36.9%	-90.3% (active)	26.4%	54.1%
O=C(CSc1nnc(-c2ccc(Cl)cc2)o1)c1ccccc1	101%	102%	112%	95.2%	99.9%	101%	100%	91.4%	98.9%	108%	99%	96.1%	98.3%	101%	96%	86.9%	91.7%	92.4%	94.3%	102%
NC1CCC(Nc2nc(NCc3ccc(-c4cccs4)nc3)c3ncn(C4CCCC4)c3n2)CC1 (stereo not given)	8.83% (active)	-6% (active)	-74.7% (active)	-0.601% (active)	-50% (active)	-5.75% (active)	0.906% (active)	-56.7% (active)	-74.6% (active)	-80.6% (active)	0.306% (active)	-12.7% (active)	-63.5% (active)	10.2%	3.21% (active)	1.6% (active)	-96.8% (active)	-42.4% (active)	-82.1% (active)	-62.3% (active)
N#Cc1ccc(-n2cnc(NC(=O)[C@H]3CCN(C#N)C3)c2)cc1	29.7%	17.8%	-14.1% (active)	14.8%	-54.8% (active)	29.9%	42%	-9.26% (active)	42.3%	29.1%	11.1%	15.6%	-1.74% (active)	35.1%	7.35% (active)	32%	12.1%	18.8%	16.5%	36.4%
CCc1cc2n(n1)-c1ncc(C(=O)OC)cc1Oc1ccccc1-2	111%	102%	120%	102%	114%	103%	101%	97.9%	104%	108%	96.7%	112%	89.4%	109%	94.4%	97.5%	96.2%	102%	96.8%	120%
C=CCc1cc(Nc2c3ccc(Cl)cc3nc3ccc(OC)cc23)cc(CN(CC)CC)c1O	20.5%	3.36% (active)	2.15% (active)	0.676% (active)	32.1%	23%	-2.05% (active)	21.2%	4.74% (active)	19.8%	9.53% (active)	3.04% (active)	13%	20.6%	12.5%	9.79% (active)	-92.7% (active)	19.1%	-32.9% (active)	39.1%
O=C(Nc1cccc(F)c1)Nc1cccc(Cl)c1	65.8%	10.9%	84.6%	80.7%	104%	80.4%	92.7%	105%	87.7%	100%	82.9%	90.9%	89.1%	99.9%	90.5%	65.5%	91.5%	77.1%	106%	98.9%
O=C(Nc1ccc(OS(=O)(=O)Cc2ccccc2)cc1)C12CC3CC(CC(C3)C1)C2	87.4%	13.1%	91.8%	78.7%	99%	84.6%	60.3%	86.1%	99%	77.4%	56.8%	9.75% (active)	114%	91.4%	67.7%	55.6%	63.3%	81.6%	68%	103%
